Laboratory results as given in PubChem BioAssay AID493205 (National Center for Advancing Translational Sciences (NCATS), 2011).
This is one part of the list. Entries that show only a call come without a potency. Records with an inconclusive call do not appear. Activity calls are given as the source filed them. The call rests on the fitted dose curve; in most records, active means well fitted inhibition curve with a large enough effect; inconclusive means small, poorly fitted or top-dose-only effect, or effect the other way; inactive means no such curve, though single readings can be large or run the other way.

Target: Muscleblind-like protein 1 (Homo sapiens) (UniProt Q9NR56)
Experiment: qHTS Assay for Inhibitors of MBNL1-poly(CUG) RNA binding: Initial hit validation in AlphaScreen assay for MBNL1-(CUG)12 binding
Conditions: AlphaScreen MBNL1-His / biotin-(CUG)12 binding; series mostly up to 57.7 µM
Text: NIH Chemical Genomics Center [NCGC] NIH Molecular Libraries Probe Production Centers Network [MLPCN] MLPCN Grant: R03 MH087421-01 Assay Submitter (PI): Charles Thornton NCGC Assay Overview: Expanded CTG repeats in the 3' untranslated region of the DM protein kinase (DMPK) gene causes type I myotonic dystrophy (DM1). DM1 is a multi-systemic disease with a prevalence of 1/7000. Clinical features include myotonia, progressive muscle weakness and wasting, cardiac arrhythmia, insulin resistance, hypersomnolence, cataracts, and other symptoms. The pathogenic effect of expanded CTG repeats stems from deleterious effects of the mutant transcript. CUGexp mRNA accumulates in nuclear foci and sequesters proteins of the muscleblind family, of which MBNL1 is the most common family member in skeletal muscles. The binding interaction between MBNL1 and CUGexp tracts leads to deregulation of alternative splicing and is therefore a key molecular step in the pathogenesis of DM1. […]
NCGC Assay Protocol Summary: This is a proximity-based binding assay with MBNL1-His and Biotin-(CUG)12 RNA. […] The AC50 values were determined from concentration-response data modeled with the standard Hill equation Assay buffer: 20mM HEPES, 110mM KCl, 10mM NaCl, 2mM MgCl2, 2mM CaCl2, 5mM DTT, 0.1% BSA, 0.05% Tween 20 1536-well assay protocol for the MBNL1-(CUG)12 binding assay: (1) Add 2 ul/well 20nM MBNL1-His, 20nM Biotin-(CUG)12 (2) Add 23 nL compounds in DMSO solution. […] (3) Add 1 ul of Nickel-coated AlphaScreen acceptor beads (6.25 ng/ul final concentration) (4) Incubate 30 min at room temperature (5) Add 1 ul of Streptavidin-conjugated AlphaScreen donor beads (6.25 ng/ul final concentration) (6) Incubate 60 min at room temperature (7) Detect the assay plate in a EnVision plate reader (PerkinElmer) with AlphaScreen protocol Keywords: mytonic dystrophy type I, DM1, muscleblind like 1, MBNL1, CUG expansion, protein-RNA binding inhibitor, high throughput screening, MLSMR, MLSCN, NIH Roadmap, qHTS and NCGC

Chain of Muscleblind-like protein 1 (Homo sapiens) (Q9NR56 whole entry, looked up): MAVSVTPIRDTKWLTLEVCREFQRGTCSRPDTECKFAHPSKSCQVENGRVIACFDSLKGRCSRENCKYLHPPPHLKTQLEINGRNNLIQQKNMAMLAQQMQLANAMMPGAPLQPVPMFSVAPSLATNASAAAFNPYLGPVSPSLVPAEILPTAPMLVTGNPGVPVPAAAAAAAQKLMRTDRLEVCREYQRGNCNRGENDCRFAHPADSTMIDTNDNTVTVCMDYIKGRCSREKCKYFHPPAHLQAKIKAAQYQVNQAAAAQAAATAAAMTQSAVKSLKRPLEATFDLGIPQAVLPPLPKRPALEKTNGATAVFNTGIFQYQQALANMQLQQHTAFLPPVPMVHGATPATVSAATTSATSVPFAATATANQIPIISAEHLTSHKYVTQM

Row | Structure (SMILES) | Potency
1 | CCOC(=O)c1c(C)[nH]c2c1-c1ccccc1C(=O)C2=O | 4.11 µM (active)
2 | COc1cccc(NC(=O)Cn2cnc3sc(C)c(S(=O)(=O)N4CCN(C)CC4)c3c2=O)c1 | inactive
3 | COc1ccc(Cc2n[nH]c(=S)n2NC(=O)Nc2ccc(C)cc2)cc1 | inactive
